# Data: paper PMC7862700, “An all-to-all approach to the identification of sequence-specific readers for epigenetic DNA modifications on cytosine”
# What was measured:
# Experiment in all cases: DAPPL (digital affinity profiling via proximity ligation, sequencing); 10 mM Tris-HCl pH 7.5, 50 mM NaCl, 1 mM DTT, 4% glycerol, room temperature, 30 min; GST-TFs on glutathione beads, 16-mer random dsDNA library, 0.1% formaldehyde crosslink after washing; high values mean tight binding
# [1] = molecular target: T1, FLI1 (Homo sapiens, UniProt Q01543 1-452); settings: protein: recombinant; tags: N-terminal GST; dsDNA, one strand shown
# T1 sequence: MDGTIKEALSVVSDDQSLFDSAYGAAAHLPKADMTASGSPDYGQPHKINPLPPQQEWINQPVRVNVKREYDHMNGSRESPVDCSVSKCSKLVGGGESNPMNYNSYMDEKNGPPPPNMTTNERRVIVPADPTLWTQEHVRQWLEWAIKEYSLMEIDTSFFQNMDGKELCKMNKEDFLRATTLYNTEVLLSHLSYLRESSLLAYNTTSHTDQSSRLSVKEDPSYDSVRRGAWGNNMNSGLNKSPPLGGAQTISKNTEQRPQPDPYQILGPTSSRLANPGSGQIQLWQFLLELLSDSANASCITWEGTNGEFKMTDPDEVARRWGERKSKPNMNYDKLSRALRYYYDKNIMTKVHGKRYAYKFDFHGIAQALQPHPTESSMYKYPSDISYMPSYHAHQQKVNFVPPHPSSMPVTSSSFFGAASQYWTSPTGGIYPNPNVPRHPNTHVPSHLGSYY
# Method in brief: (§1)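 In yeast, human transcription factors were expressed with a GST fusion, then pulled down on glutathione beads and given DNA barcodes. Pooled with a tag-only sample, they were exposed to 200 nmole of a 16-mer random double-stranded DNA library (Tris/NaCl/DTT/glycerol buffer, room temperature, 30 min), washed, crosslinked with 0.1% formaldehyde, proximity-ligated using BsaI/T4 ligase for 1 h at 37 °C, PCR-amplified and read on an Illumina NextSeq500. Each hexamer's frequency of reads for a factor, divided by the matching frequency for the tag-only sample, gives the binding signal.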
# [2] = molecular target: T2, ELK1 (Homo sapiens, UniProt P19419 1-428); settings: protein: recombinant; tags: N-terminal GST; dsDNA, one strand shown
# T2 sequence: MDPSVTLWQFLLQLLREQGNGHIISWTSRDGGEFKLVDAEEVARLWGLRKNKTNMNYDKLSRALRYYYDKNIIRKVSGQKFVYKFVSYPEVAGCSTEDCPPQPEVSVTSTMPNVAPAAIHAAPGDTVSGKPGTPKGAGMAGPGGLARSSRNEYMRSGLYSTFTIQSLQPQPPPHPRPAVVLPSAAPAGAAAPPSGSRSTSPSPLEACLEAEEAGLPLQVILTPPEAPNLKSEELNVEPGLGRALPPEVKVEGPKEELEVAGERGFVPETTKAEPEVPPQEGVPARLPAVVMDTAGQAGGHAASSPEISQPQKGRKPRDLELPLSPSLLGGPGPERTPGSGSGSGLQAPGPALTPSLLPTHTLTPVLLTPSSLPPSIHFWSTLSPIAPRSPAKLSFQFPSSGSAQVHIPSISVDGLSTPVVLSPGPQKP
# Method in brief: as §1
# [3] = molecular target: T3, GABPA (Homo sapiens, UniProt Q06546 1-454); settings: protein: recombinant; tags: N-terminal GST; dsDNA, one strand shown
# T3 sequence: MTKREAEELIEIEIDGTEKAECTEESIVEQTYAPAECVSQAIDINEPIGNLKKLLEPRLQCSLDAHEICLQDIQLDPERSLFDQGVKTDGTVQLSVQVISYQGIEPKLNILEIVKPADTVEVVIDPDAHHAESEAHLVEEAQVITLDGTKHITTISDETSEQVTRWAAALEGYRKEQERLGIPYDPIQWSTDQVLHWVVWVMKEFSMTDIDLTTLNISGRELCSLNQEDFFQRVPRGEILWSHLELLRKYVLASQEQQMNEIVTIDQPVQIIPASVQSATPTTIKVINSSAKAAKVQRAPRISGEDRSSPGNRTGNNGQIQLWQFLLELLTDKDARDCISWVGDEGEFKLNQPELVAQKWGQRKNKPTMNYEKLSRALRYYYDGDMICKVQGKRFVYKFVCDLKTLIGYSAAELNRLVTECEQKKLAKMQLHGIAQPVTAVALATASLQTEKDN
# Method in brief: as §1
# [4] = molecular target: T4, ERG (Homo sapiens, UniProt P11308 1-479); settings: protein: recombinant; tags: N-terminal GST; dsDNA, one strand shown
# T4 sequence: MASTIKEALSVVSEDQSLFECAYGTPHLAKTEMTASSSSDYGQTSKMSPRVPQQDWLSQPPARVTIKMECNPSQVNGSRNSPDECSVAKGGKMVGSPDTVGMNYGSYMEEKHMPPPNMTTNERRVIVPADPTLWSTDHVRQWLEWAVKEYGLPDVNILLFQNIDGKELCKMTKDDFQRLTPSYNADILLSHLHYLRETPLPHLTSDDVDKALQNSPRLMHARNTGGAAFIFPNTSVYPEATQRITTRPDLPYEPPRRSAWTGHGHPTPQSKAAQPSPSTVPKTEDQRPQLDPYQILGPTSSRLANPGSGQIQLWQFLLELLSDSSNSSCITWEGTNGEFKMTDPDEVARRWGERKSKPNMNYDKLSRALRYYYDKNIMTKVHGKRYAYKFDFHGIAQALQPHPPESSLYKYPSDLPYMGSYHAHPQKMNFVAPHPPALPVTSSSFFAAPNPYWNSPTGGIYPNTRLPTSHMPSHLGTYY
# Method in brief: as §1
# [5] = molecular target: ELF1 (Homo sapiens, UniProt P32519 1-619); settings: protein: recombinant; tags: N-terminal GST; dsDNA, one strand shown
# Method in brief: as §1
# [6] = molecular target: T5, EHF (Homo sapiens, UniProt Q9NZC4 1-300); settings: protein: recombinant; tags: N-terminal GST; dsDNA, one strand shown
# T5 sequence: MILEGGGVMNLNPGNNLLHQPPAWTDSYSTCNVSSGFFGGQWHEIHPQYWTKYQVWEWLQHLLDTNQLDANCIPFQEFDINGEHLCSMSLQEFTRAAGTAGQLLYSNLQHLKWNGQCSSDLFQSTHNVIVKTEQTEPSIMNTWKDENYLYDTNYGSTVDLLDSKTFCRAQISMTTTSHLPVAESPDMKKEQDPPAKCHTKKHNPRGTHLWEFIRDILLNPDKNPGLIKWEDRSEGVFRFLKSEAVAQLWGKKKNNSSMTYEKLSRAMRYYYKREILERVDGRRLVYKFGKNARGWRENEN
# Method in brief: as §1
# [7] = molecular target: SPI1 (Homo sapiens, UniProt P17947 1-270); settings: protein: recombinant; tags: N-terminal GST; dsDNA, one strand shown
# Method in brief: as §1
# [8] = molecular target: SPIB (Homo sapiens, UniProt Q01892 1-262); settings: protein: recombinant; tags: N-terminal GST; dsDNA, one strand shown
# Method in brief: as §1
# [9] = molecular target: T6, ELK3 (Homo sapiens, UniProt P41970 1-407); settings: protein: recombinant; tags: N-terminal GST; dsDNA, one strand shown
# T6 sequence: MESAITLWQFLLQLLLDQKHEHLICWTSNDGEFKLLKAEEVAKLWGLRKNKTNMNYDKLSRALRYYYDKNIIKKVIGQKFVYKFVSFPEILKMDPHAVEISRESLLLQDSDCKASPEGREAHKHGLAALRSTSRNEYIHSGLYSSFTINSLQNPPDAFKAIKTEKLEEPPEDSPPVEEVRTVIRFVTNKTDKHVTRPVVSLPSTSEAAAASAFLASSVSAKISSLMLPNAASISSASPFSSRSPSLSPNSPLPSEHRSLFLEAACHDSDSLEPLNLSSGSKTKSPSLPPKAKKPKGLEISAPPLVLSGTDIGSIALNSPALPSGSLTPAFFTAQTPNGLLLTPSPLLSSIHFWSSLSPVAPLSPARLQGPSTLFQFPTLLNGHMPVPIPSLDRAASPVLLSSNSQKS
# Method in brief: as §1
# [10] = molecular target: T7, FEV (Homo sapiens, UniProt Q99581 1-238); settings: protein: recombinant; tags: N-terminal GST; dsDNA, one strand shown
# T7 sequence: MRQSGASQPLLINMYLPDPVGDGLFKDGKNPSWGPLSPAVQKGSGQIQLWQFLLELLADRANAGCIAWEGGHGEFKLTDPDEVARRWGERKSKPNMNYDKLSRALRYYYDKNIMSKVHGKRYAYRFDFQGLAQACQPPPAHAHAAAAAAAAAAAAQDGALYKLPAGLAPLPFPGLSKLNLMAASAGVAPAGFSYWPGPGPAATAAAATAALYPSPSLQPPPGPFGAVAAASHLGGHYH
# Method in brief: as §1
# [11] = molecular target: ETV5 (Homo sapiens, UniProt P41161 1-510); settings: protein: recombinant; tags: N-terminal GST; dsDNA, one strand shown
# Method in brief: as §1
# [12] = molecular target: HSF1 (Homo sapiens, UniProt Q00613 1-529); settings: protein: recombinant; tags: N-terminal GST; chain copies: 3; dsDNA, one strand shown
# Method in brief: as §1
# [13] = molecular target: T8, SPIC (Homo sapiens, UniProt Q8N5J4 1-248); settings: protein: recombinant; tags: N-terminal GST; dsDNA, one strand shown
# T8 sequence: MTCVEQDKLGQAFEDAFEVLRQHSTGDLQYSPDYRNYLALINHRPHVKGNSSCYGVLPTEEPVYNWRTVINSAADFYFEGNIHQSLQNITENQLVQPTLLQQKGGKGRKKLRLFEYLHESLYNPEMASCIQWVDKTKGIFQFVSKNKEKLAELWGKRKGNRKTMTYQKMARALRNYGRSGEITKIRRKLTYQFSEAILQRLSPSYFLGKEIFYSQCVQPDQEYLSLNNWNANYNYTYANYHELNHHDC
# Method in brief: as §1
# [14] = molecular target: ELF4 (Homo sapiens, UniProt Q99607 1-663); settings: protein: recombinant; tags: N-terminal GST; dsDNA, one strand shown
# Method in brief: as §1
# [15] = molecular target: T9, ELK4 (Homo sapiens, UniProt P28324-2 1-405); settings: protein: recombinant; tags: N-terminal GST; dsDNA, one strand shown
# T9 sequence: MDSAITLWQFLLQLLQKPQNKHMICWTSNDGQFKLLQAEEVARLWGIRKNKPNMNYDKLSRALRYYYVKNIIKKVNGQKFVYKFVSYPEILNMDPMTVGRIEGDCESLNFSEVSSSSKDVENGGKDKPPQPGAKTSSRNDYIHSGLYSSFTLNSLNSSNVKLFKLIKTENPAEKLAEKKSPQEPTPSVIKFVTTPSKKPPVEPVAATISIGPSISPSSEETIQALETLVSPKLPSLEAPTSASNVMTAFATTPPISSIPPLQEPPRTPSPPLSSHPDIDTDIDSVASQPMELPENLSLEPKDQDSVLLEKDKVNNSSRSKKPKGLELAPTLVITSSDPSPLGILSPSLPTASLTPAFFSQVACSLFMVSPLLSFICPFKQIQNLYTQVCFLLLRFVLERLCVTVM
# Method in brief: as §1
# [16] = molecular target: T10, ETV2 (Homo sapiens, UniProt O00321 1-342); settings: protein: recombinant; tags: N-terminal GST; dsDNA, one strand shown
# T10 sequence: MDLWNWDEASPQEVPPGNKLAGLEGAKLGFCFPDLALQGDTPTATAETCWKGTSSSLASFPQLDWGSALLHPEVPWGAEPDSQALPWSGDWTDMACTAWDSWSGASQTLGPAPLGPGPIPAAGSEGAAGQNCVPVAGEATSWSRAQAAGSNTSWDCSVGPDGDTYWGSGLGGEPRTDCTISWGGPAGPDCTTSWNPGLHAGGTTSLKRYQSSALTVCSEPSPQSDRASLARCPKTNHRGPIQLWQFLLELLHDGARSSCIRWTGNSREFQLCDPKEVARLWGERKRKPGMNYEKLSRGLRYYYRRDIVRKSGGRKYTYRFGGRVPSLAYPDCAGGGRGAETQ
# Method in brief: as §1
# [17] = molecular target: T11, ELF3 (Homo sapiens, UniProt P78545 1-371); settings: protein: recombinant; tags: N-terminal GST; dsDNA, one strand shown
# T11 sequence: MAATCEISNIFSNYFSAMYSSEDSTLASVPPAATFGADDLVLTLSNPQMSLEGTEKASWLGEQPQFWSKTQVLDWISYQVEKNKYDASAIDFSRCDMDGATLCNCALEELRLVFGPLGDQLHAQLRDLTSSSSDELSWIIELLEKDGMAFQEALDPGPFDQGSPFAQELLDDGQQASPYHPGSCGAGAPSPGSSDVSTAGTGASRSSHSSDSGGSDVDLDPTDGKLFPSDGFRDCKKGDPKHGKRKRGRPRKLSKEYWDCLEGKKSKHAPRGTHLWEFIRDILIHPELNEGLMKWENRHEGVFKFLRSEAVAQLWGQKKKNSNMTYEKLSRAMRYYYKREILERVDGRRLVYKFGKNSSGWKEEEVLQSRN
# Method in brief: as §1
# [18] = molecular target: CRX (Homo sapiens, UniProt O43186 1-299); settings: protein: recombinant; tags: N-terminal GST; dsDNA, one strand shown
# Method in brief: as §1
# [19] = molecular target: ETV1 (Homo sapiens, UniProt P50549 1-477); settings: protein: recombinant; tags: N-terminal GST; dsDNA, one strand shown
# Method in brief: as §1
# Chain of HSF1 (Q00613 whole entry): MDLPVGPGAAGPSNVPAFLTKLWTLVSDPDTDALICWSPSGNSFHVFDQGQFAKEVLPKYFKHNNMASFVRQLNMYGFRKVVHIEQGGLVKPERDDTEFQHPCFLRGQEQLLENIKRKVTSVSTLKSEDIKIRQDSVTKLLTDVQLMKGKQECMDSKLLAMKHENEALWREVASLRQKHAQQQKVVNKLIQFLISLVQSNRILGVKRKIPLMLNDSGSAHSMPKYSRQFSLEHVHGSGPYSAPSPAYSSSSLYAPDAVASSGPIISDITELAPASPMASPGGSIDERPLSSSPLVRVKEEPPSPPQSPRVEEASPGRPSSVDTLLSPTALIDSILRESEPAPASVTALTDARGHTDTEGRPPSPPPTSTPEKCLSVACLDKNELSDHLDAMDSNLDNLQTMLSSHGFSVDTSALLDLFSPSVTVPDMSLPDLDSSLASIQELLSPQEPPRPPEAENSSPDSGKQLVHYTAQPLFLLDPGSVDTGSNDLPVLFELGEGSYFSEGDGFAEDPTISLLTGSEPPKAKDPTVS
# Chain of ETV5 (P41161 whole entry): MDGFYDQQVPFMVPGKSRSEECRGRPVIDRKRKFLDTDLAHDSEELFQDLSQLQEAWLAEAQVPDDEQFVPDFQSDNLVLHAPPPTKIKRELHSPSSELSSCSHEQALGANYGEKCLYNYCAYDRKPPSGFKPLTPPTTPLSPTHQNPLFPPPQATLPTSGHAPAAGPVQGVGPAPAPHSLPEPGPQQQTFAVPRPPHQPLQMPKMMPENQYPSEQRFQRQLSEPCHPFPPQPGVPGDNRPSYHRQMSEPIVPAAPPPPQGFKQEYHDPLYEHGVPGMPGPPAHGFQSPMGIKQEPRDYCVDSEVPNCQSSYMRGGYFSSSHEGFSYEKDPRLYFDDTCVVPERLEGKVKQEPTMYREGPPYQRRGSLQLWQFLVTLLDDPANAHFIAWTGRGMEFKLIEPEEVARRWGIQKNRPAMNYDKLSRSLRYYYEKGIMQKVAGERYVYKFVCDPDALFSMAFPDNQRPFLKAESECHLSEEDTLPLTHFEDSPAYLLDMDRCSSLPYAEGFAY
# Chain of ELF1 (P32519 whole entry): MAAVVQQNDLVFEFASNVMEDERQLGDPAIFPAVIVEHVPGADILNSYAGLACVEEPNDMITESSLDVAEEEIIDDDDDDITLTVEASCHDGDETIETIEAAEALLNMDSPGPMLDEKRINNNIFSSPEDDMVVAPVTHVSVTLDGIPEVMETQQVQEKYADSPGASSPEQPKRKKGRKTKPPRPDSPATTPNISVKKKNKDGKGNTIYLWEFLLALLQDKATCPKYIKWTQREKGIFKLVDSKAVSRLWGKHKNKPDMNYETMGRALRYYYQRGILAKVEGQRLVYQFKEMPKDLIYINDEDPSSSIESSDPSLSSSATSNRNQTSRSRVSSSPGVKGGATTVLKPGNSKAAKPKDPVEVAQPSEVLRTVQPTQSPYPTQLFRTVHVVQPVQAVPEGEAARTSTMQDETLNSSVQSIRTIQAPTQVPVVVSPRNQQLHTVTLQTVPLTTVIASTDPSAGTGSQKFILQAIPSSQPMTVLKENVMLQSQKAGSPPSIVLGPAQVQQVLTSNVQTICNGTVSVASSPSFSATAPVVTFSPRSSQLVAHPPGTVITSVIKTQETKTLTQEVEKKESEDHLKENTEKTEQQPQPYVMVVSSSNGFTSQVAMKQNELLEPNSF
# Chain of ELF4 (Q99607 whole entry): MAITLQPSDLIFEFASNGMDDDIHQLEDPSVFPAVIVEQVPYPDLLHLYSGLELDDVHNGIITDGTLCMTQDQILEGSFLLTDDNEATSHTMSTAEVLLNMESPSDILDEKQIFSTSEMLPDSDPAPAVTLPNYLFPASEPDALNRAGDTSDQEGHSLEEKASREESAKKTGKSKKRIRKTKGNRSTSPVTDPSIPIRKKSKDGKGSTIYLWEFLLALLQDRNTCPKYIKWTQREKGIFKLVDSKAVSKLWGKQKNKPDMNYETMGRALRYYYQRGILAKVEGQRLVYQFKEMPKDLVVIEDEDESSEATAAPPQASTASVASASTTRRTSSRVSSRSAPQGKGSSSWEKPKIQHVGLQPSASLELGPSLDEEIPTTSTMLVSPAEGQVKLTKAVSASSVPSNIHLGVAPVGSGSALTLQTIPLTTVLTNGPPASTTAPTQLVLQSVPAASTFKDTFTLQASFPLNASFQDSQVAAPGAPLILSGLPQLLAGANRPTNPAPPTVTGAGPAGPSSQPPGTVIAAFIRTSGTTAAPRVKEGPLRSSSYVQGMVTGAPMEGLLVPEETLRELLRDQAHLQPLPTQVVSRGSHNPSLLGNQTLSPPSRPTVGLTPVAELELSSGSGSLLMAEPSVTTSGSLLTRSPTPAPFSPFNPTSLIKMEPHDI
# Chain of SPIB (Q01892 whole entry): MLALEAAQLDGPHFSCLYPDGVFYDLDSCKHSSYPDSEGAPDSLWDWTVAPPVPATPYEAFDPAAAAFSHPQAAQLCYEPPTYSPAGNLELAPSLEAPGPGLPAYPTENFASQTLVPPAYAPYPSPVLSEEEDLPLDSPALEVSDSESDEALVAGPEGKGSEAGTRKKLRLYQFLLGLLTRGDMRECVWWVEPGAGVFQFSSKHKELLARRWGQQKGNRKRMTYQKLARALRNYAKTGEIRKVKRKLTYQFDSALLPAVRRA
# Chain of ETV1 (P50549 whole entry): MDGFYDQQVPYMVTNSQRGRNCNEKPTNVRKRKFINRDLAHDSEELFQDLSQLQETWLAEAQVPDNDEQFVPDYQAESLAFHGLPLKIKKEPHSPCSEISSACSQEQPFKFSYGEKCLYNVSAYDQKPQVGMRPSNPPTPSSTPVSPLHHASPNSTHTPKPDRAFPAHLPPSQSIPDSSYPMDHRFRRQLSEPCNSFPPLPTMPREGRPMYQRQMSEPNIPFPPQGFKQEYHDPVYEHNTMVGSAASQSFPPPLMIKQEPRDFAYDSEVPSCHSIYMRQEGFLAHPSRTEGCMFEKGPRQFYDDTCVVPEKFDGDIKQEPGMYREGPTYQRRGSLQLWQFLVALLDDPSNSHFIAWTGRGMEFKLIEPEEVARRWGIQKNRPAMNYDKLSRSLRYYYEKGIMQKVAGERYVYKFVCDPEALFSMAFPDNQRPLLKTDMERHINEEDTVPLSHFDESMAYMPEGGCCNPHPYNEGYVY
# Chain of CRX (O43186 whole entry): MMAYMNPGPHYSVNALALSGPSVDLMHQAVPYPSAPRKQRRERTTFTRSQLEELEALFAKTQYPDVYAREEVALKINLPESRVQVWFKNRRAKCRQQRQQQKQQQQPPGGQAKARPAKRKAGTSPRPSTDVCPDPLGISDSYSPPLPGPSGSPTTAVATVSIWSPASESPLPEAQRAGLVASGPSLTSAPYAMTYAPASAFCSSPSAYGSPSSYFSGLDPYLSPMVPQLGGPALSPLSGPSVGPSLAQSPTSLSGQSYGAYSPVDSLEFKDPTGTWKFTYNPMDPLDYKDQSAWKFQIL
sequence,measurement,setting,value
TTCGTA,binding signal,[1],"1.32 fold enrichment (6-mer frequency, TF over GST control)"
same,binding signal,[2],"1.44 fold enrichment (6-mer frequency, TF over GST control)"
same,binding signal,[3],"1.29 fold enrichment (6-mer frequency, TF over GST control)"
same,binding signal,[4],"1.38 fold enrichment (6-mer frequency, TF over GST control)"
same,binding signal,[5],"1.35 fold enrichment (6-mer frequency, TF over GST control)"
same,binding signal,[6],"1.34 fold enrichment (6-mer frequency, TF over GST control)"
same,binding signal,[7],"1.24 fold enrichment (6-mer frequency, TF over GST control)"
same,binding signal,[8],"1.35 fold enrichment (6-mer frequency, TF over GST control)"
same,binding signal,[9],"1.41 fold enrichment (6-mer frequency, TF over GST control)"
same,binding signal,[10],"1.3 fold enrichment (6-mer frequency, TF over GST control)"
same,binding signal,[11],"1.42 fold enrichment (6-mer frequency, TF over GST control)"
same,binding signal,[12],"1.33 fold enrichment (6-mer frequency, TF over GST control)"
same,binding signal,[13],"1.42 fold enrichment (6-mer frequency, TF over GST control)"
same,binding signal,[14],"1.39 fold enrichment (6-mer frequency, TF over GST control)"
same,binding signal,[15],"1.21 fold enrichment (6-mer frequency, TF over GST control)"
same,binding signal,[16],"1.37 fold enrichment (6-mer frequency, TF over GST control)"
same,binding signal,[17],"1.53 fold enrichment (6-mer frequency, TF over GST control)"
same,binding signal,[18],"1.52 fold enrichment (6-mer frequency, TF over GST control)"
same,binding signal,[19],"1.25 fold enrichment (6-mer frequency, TF over GST control)"
